Measurements published in PubChem BioAssay (EPA / NIEHS).
Activity calls are given as the source filed them. Rule for the calls, unless noted: active = hit-call score of the fitted dose curve at least 0.9, where 1 is the maximum; inactive = score below 0.9.

Columns and labels:
[1] = read-out: Macrophage colony-stimulating factor (MCSF), CSF1 (gene 1435); assay: BSK_IMphg_MCSF: BioMAP Diversity Plus: IMphg Assay for Macrophage colony-stimulating factor (MCSF) Biomarker Activity (AID 2284293); settings: primary human endothelial cells with macrophages
In short: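 Co-culture of human venular endothelial cells and macrophages, 24 hours of chemical exposure. M-CSF quantified by ELISA, with parallel SRB total-protein staining for cytotoxicity; activity fitted relative to DMSO.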

[2] = read-out: Interleukin-10 (IL10), IL10 (gene 3586); assay: BSK_IMphg_IL10: BioMAP Diversity Plus: IMphg Assay for Interleukin-10 (IL10) Biomarker Activity (AID 2284294); settings: primary human endothelial cells with macrophages
In short: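 Human venular endothelial cells cocultured with macrophages, dosed 24 h; IL-10 measured by ELISA, activity relative to DMSO. Cytotoxicity assessed in parallel cultures by sulforhodamine B total-protein staining.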

[3] = BSK_IMphg_SRB.Mphg: Macrophage Viability Assessment in the BioMAP Diversity Plus: IMphg Assay (AID 2284295); settings: primary human endothelial cells with macrophages
In short: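 Venular endothelial cells co-cultured with macrophages, read 24 h after dosing. Total protein measured by 0.1% SRB staining after 10% TCA fixation, absorbance at 560 nm. Fitted in positive direction against DMSO baseline.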

[4] = read-out: Thrombomodulin, THBD (gene 7056); assay: BSK_LPS_Thrombomodulin: BioMAP Diversity Plus: LPS Assay for Thrombomodulin Biomarker Activity (AID 2284296); settings: primary human HUVEC with PBMC
In short: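 Human umbilical vein endothelial cells co-cultured with PBMC and stimulated with LPS; cell-surface thrombomodulin measured by ELISA 24 hours after compound. Gain or loss versus DMSO; cytotoxicity checked by SRB staining in parallel cultures.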

CD69, CD69 (gene 969) = assay: BSK_LPS_CD69: BioMAP Diversity Plus: LPS Assay for CD69 Biomarker Activity (AID 2284303); settings: primary human HUVEC with PBMC
In short: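 Human umbilical vein endothelial cells co-cultured with PBMC under LPS stimulation, chemical exposure 24 h; cell-surface CD69 measured by ELISA and fitted in the positive direction versus DMSO.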

[5] = Tanguay_ZF_120hpf_MO24: Oregon State University Tanguay Lab 24 Hour Post-fertilization zebrafish Assay for Mortality (AID 2284389)
In short: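 Dechorionated wild-type zebrafish embryos, 1 per well, statically exposed from 6 hpf at 28C, 0.64% DMSO final. Mortality scored as binary present/absent at 24 hpf by brightfield microscopy, relative to DMSO.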

[6] = Tanguay_ZF_120hpf_CRAN: Oregon State University Tanguay Lab 120 Hour Post-fertilization zebrafish Assay for Craniofacial Malformation (AID 2284397)
In short: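 Dechorionated Tropical 5D wild-type zebrafish embryos, one per well, were statically exposed from 6 to 120 hpf at 28C in 0.64% DMSO, with 5uM trimethyltin chloride as positive control. Craniofacial malformation was scored present/absent by brightfield microscopy, relative to DMSO.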

[7] = Tanguay_ZF_120hpf_AXIS: Oregon State University Tanguay Lab 120 Hour Post-fertilization zebrafish Assay for Axial Malformation (AID 2284398)
In short: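 Dechorionated 5D wild-type zebrafish embryos exposed statically, one per well, from 6 to 120 hpf at 28C, 0.64% DMSO. Axial malformation scored as present/absent by brightfield microscopy at 120 hpf; dead embryos not scored.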

[8] = Tanguay_ZF_120hpf_MORT: Oregon State University Tanguay Lab 120 Hour Post-fertilization zebrafish Assay for Mortality (AID 2284399)
In short: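 Dechorionated wild-type Tropical 5D zebrafish embryos, one per well from 6 hpf, static exposure to 120 hpf at 28C in sealed dark plates, 0.64% DMSO final. Mortality scored as binary by brightfield at 24 and 120 hpf.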

[9] = Tanguay_ZF_120hpf_EDEM: Oregon State University Tanguay Lab 120 Hour Post-fertilization zebrafish Assay for Edema Malformation (AID 2284400)
In short: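 Dechorionated Tropical 5D wild-type embryos, one per well, statically exposed from 6 to 120 hpf at 28C in 0.64% DMSO. Edema scored present/absent by brightfield microscopy at 120 hpf; dead embryos not scored; fit versus DMSO.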

[10] = Tanguay_ZF_120hpf_ANY: Oregon State University Tanguay Lab 120 Hour Post-fertilization zebrafish Assay for Any Mortality and Malformation (AID 2284404)
In short: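 Dechorionated Tropical 5D wild-type embryos, one per well from 6 hpf, static exposure in sealed, dark plates at 28C until 120 hpf, 0.64% DMSO final. Brightfield scoring of mortality and malformations as binary presence/absence, pooling 13 morphology endpoints.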

[11] = CCTE_Padilla_ZF_Score.Craniofacial: CCTE's 144 Hour Post-fertilization zebrafish Assay Score for Craniofacial Malformation, Padilla Lab (AID 2284405)
In short: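 Wild-type zebrafish embryos (with chorions), one per well in 10% Hanks', were dosed at 6–8 hpf in sealed plates and kept at 26C. They were rinsed at 5 dpf. At 6 dpf two blinded assessors scored craniofacial malformations by brightfield stereomicroscopy.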

[12] = CCTE_Deisenroth_5AR_NBTE_donor: CCTE's 5alpha-reductase NanoBRET Target Engagement Assay […], Deisenroth Lab (AID 2284319); settings: actives raise or lower the signal
In short: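 Donor NanoLuc luminescence at 460-20 nm is the read-out, serving artifact detection. Transiently expressed SRD5A2-NanoLuc in HEK293T; 5 h total chemical exposure, testosterone tracer added for the final 2 h; fitting bidirectional relative to DMSO baseline.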

[13] = CCTE_Deisenroth_5AR_NBTE_acceptor: CCTE's 5alpha-reductase NanoBRET Target Engagement Assay - Autofluorescence Screen, Deisenroth Lab (AID 2284321); settings: actives raise or lower the signal;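 note: compound fluorescence in the acceptor channel under 460 nm excitation flags autofluorescence artifacts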
In short: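 Acceptor fluorescence intensity was read as an artifact-detection endpoint. Test chemicals at an assumed nominal 100 uM were excited at 460 nm across three independent runs. Activity was fitted bidirectionally against DMSO.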

SRD5A2 (gene 6716) = assay: CCTE_Deisenroth_5AR_NBTE_ratio: CCTE's 5alpha-reductase NanoBRET Target Engagement Assay - Ratio, Deisenroth Lab (AID 2284322); settings: actives raise or lower the signal
In short: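 HEK293T transiently expressing SRD5A2-NanoLuc; cells exposed to chemical (8-point, 10 nM - 29.9 uM) for 5 h total, testosterone tracer added for final 2 h. NanoBRET acceptor/donor ratio (650/460 nm), bidirectional fit vs DMSO.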

SERPINA7 (gene 6906) = assay: CCTE_GLTED_hTBG: CCTE's human Thyroxine-binding Globulin (TBG) Inhibition Assay, Great Lakes Toxicology and Ecology Division (GLTED) Lab (AID 2284343; active = hit-call score of the fitted dose curve at least 0.9, where 1 is the maximum;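 note: active chemicals lower fluorescence versus DMSO baseline by displacing probe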)
In short: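 Human TBG incubated 2 h with test chemical; displacement of ANSA probe read by fluorescence, 380 nm excitation/475 nm emission. Loss of signal relative to DMSO.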

TTR (gene 7276) = assay: CCTE_GLTED_hTTR_0.5uM: CCTE's human Transthyretin (hTTR) Inhibition Assay, with 0.5uM TTR, Great Lakes Toxicology and Ecology Division (GLTED) Lab (AID 2284320)
In short: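 Cell-free displacement assay in which human TTR at 0.5 uM was incubated with test chemical for 2 h. Displacement of the ANSA probe was read by fluorescence at 380 nm excitation/475 nm emission. Loss of signal was fitted in the positive direction versus DMSO.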

Measured: AC50

O=C(O)C(F)(F)C(F)(F)C(F)(F)C(=O)O
not listed: [12] | [13] | SRD5A2 (gene 6716) | SERPINA7 (gene 6906) | TTR (gene 7276)
inactive: all other assays above

CCCCCCCCCc1ccc(OCCO)cc1
active: [12] 40.3 µM | [13] 19.1 µM | SRD5A2 (gene 6716) 88.8 µM | SERPINA7 (gene 6906) 50 µM

CO[Si](C)(CCC(F)(F)C(F)(F)C(F)(F)C(F)(F)C(F)(F)C(F)(F)F)OC
not listed: [12] | [13] | SRD5A2 (gene 6716) | SERPINA7 (gene 6906) | TTR (gene 7276)
inactive: all other assays above

NCC(F)(F)C(F)(F)C(F)(F)C(F)(F)C(F)(F)C(F)(F)F
inactive: [1] | [2] | [3] | [4] | CD69, CD69 (gene 969) | [11]

NCC(F)(F)C(F)(F)C(F)(F)C(F)(F)C(F)(F)C(F)(F)C(F)(F)C(F)(F)F
inactive: [1] | [2] | [3] | [4] | CD69, CD69 (gene 969) | [11]

NC(=O)C(F)(F)C(F)(F)C(F)(F)F
not listed: [12] | [13] | SRD5A2 (gene 6716) | SERPINA7 (gene 6906) | TTR (gene 7276)
inactive: all other assays above

OCC(F)(F)C(F)(F)C(F)(F)CO
not listed: [12] | [13] | SRD5A2 (gene 6716) | SERPINA7 (gene 6906) | TTR (gene 7276)
inactive: all other assays above

C=CC(=O)OCCC(F)(F)C(F)(F)C(F)(F)C(F)(F)F
not listed: [12] | [13] | SRD5A2 (gene 6716) | SERPINA7 (gene 6906)
inactive: all other assays above
